The supplement of paper PMC9262897, “Low-cost anti-mycobacterial drug discovery using engineered E. coli” (Nature Communications, 2022)
Where a name gives a salt, the structure may show the parent alone. ± gives the standard deviation of the averaged measurements.

How the values were obtained:
Assay in all cases: growth (OD600 after 10 h); higher = more growth (less inhibition)
[1] = system: E. coli TESEC Alr+ wild-type control; details: compound 0.1 mM; raw OD600 reference: median of DMSO wells 0.241, cell-free background 0.041
Method: (§1)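 TESEC Mtb Alr E. coli, or the Alr+ wild-type control, in 384-well plates with Prestwick library compounds at 0.1 mM and 1% DMSO, across arabinose induction levels of 1E3 to 1E7 nM. Growth is read as OD600 after 10 h at 37 °C in triplicate biological replicates.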

E. coli TESEC Mtb Alr [2] = details: compound 0.1 mM
Method: as §1

E. coli TESEC Mtb Asd = details: compound 0.1 mM
Method: (§2)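 TESEC E. coli strains in which the native enzyme is deleted and replaced by arabinose-inducible Mtb Asd, DapB, CysH or TrpD, each grown in its selective medium. Strains were screened against the Prestwick library at 0.1 mM and 1% DMSO in 384-well format at low and high arabinose induction. Growth is read as OD600 after 10 h in triplicate.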

E. coli TESEC Mtb DapB = details: compound 0.1 mM
Method: as §2

E. coli TESEC Mtb Alr [3] = details: compound 0.1 mM; remark: listed apart in the source
Method: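 TESEC Mtb Alr E. coli (ΔaraC ΔtolC ΔentC Δalr ΔdadX, arabinose-inducible Mtb Alr) or the Alr+ wild-type control strain, grown in defined M9-fructose medium without D-alanine in 96-well plates with Prestwick library compounds at 0.1 mM and 1% DMSO. Low Alr induction is 0.1 µM arabinose and high induction is 10 mM arabinose.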

[4] = arabinose 1000 nM, raw OD600 reference: median of DMSO wells 0.294, cell-free background 0.041
[5] = arabinose 10000 nM, raw OD600 reference: median of DMSO wells 0.264, cell-free background 0.041
[6] = arabinose 100000 nM, raw OD600 reference: median of DMSO wells 0.201, cell-free background 0.041
[7] = arabinose 1000000 nM, raw OD600 reference: median of DMSO wells 0.193, cell-free background 0.041
[8] = arabinose 10000000 nM, raw OD600 reference: median of DMSO wells 0.146, cell-free background 0.041
[9] = arabinose induction (level): High, raw OD600 reference: median of DMSO wells 0.331, cell-free background 0.041
[10] = arabinose induction (level): Low, raw OD600 reference: median of DMSO wells 0.417, cell-free background 0.041
[11] = arabinose induction (level): High, raw OD600 reference: median of DMSO wells […], cell-free background 0.041
[12] = arabinose induction (level): Low, raw OD600 reference: median of DMSO wells 0.227, cell-free background 0.041
[13] = arabinose 100 nM, raw OD600 reference: median of DMSO wells 0.413, cell-free background 0.052
[14] = arabinose 10000000 nM, raw OD600 reference: median of DMSO wells […], cell-free background 0.052

| Compound | growth [1] | growth (E. coli TESEC Mtb Alr [2]; [4]) | growth (E. coli TESEC Mtb Alr [2]; [5]) | growth (E. coli TESEC Mtb Alr [2]; [6]) | growth (E. coli TESEC Mtb Alr [2]; [7]) | growth (E. coli TESEC Mtb Alr [2]; [8]) | growth (E. coli TESEC Mtb Asd; [9]) | growth (E. coli TESEC Mtb Asd; [10]) | growth (E. coli TESEC Mtb DapB; [11]) | growth (E. coli TESEC Mtb DapB; [12]) | growth (E. coli TESEC Mtb Alr [3]; [13]) | growth (E. coli TESEC Mtb Alr [3]; [14]) |
| --- | --- | --- | --- | --- | --- | --- | --- | --- | --- | --- | --- | --- |
| CCC(C)n1ncn(-c2ccc(N3CCN(c4ccc(OCC5COC(Cn6cncn6)(c6ccc(Cl)cc6Cl)O5)cc4)CC3)cc2)c1=O (centres undefined) [Itraconazole] | 0.25 ± 0.006 | 0.321 ± 0.01 | 0.258 ± 0.0035 | 0.251 ± 0.012 | 0.171 ± 0.017 | 0.148 ± 0.005 | 0.421 ± 0.0098 | 0.462 ± 0.049 | 0.182 ± 0.035 | 0.217 ± 0.017 | 0.441 ± 0.027 | 0.368 ± 0.015 |
| CN1C(=O)CC(c2ccccc2)C1=O (centres undefined) [Phensuximide] | 0.244 ± 0.0072 | 0.299 ± 0.0059 | 0.281 ± 0.0045 | 0.183 ± 0.022 | 0.231 ± 0.02 | 0.138 ± 0.011 | 0.338 ± 0.022 | 0.401 ± 0.035 | 0.174 ± 0.0062 | 0.219 ± 0.015 | 0.431 ± 0.015 | 0.357 ± 0.0052 |
| Cn1nnc2c(C(N)=O)ncn2c1=O [Temozolomide] | 0.241 ± 0.006 | 0.289 ± 0.0045 | 0.248 ± 0.0082 | 0.208 ± 0.018 | 0.163 ± 0.0073 | 0.134 ± 0.0048 | 0.225 ± 0.0049 | 0.305 ± 0.022 | 0.194 ± 0.02 | 0.211 ± 0.0067 | 0.423 ± 0.011 | 0.35 ± 0.01 |
| CN(C)CCCN1c2ccccc2Sc2ccc(Cl)cc21 [Chlorpromazine hydrochloride] | 0.0844 ± 0.00072 | 0.054 ± 0.0094 | 0.04817 ± 5.8e-05 | 0.0531 ± 0.008 | 0.0443 ± 0.00046 | 0.0452 ± 0.00035 | 0.0646 ± 0.0046 | 0.0699 ± 0.0027 | 0.13 ± 0.012 | 0.25 ± 0.08 | 0.425 ± 0.0072 | 0.0848 ± 0.022 |
| N=C(N)NC(=O)Cc1c(Cl)cccc1Cl [Guanfacine hydrochloride] | 0.241 ± 0.0058 | 0.287 ± 0.0063 | 0.26 ± 0.0052 | 0.236 ± 0.018 | 0.143 ± 0.0065 | 0.165 ± 0.0022 | 0.43 ± 0.13 | 0.444 ± 0.018 | 0.19 ± 0.015 | 0.214 ± 0.026 | 0.406 ± 0.0086 | 0.329 ± 0.018 |
| COCCCC/C(=N\OCCN)c1ccc(C(F)(F)F)cc1 [Fluvoxamine maleate] | 0.225 ± 0.0049 | 0.274 ± 0.0066 | 0.26 ± 0.013 | 0.214 ± 0.016 | 0.133 ± 0.0052 | 0.136 ± 0.0081 | 0.295 ± 0.079 | 0.231 ± 0.044 | 0.183 ± 0.014 | 0.229 ± 0.05 | 0.416 ± 0.0072 | 0.319 ± 0.0054 |
| CCOc1ccc2ccccc2c1C(=O)N[C@@H]1C(=O)N2[C@@H]1SC(C)(C)[C@@H]2C(=O)O [Nafcillin sodium salt monohydrate] | 0.236 ± 0.0097 | 0.303 ± 0.011 | 0.257 ± 0.014 | 0.203 ± 0.0041 | 0.188 ± 0.01 | 0.138 ± 0.0027 | 0.43 ± 0.048 | 0.439 ± 0.043 | 0.183 ± 0.007 | 0.22 ± 0.0024 | 0.403 ± 0.013 | 0.343 ± 0.016 |
